Compound activity as filed in PubChem BioAssay.
HEK293 tox = cytotoxic in the GLP-1 receptor inverse agonist counter-screen; 410,000 tested, 0.13% active; HEK293 cAMP-luciferase reporter cells, luminescence, 24 h; Potency, µM (top dose mostly 38.3 µM), actives largely listed as inhibitors; AID 624418;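 note: loss of luciferase light is scored as toxicity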
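Seeding density was 200 cells/uL; after overnight-length (12 h) culture, 23 nL compounds went on for 24 h at 37 °C. Readout used a luciferase detection reagent, luminescence taken after 12 min at room temperature.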
IDH1 R132H inh = human IDH1 R132H inhibition; O75874; IDH1-R132H enzyme, NADPH consumption, diaphorase/resazurin fluorescence; Potency, µM (titrated, usually from 76.6 µM), most hits filed as inhibitors; 390,000 tested, 0.093% active; AID 602179; note: nearly all actives have a fitted effect of over 65% in size
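IDH1-R132H (0.5 ug/mL) preincubated 30 min with compound, then NADPH (0.016 mM) and alpha-KG (2 mM) added; 80 min at RT, pH 7.5. Remaining NADPH coupled via diaphorase/resazurin to fluorescence (540/590 nm); concentration-response curves normalized to no-enzyme control.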
TrxR1 substrate = is turned over as a substrate by rat TrxR1; purified TrxR1 substrate turnover, NADPH consumption readout; 390,000 tested, 0.01% active; AID 588456; Potency, µM (top dose mostly 114 µM); note: nearly all actives have a fitted effect of over 50% in size
Target sequence (O89049 whole entry, looked up): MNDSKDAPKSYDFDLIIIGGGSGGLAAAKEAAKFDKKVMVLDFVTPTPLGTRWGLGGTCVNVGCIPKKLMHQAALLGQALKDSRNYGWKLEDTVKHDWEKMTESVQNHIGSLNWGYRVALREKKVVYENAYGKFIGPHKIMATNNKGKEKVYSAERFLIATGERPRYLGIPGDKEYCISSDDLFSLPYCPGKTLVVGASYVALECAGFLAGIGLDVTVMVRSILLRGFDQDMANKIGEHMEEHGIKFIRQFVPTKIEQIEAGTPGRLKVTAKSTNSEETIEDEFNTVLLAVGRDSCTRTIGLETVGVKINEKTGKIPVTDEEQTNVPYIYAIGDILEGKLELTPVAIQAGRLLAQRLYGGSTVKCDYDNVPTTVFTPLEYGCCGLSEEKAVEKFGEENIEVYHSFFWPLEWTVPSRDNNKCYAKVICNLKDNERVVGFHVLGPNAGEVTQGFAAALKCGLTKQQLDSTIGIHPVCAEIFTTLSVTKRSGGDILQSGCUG
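Rat TrxR1, dispensed at 90 nM, was prereduced with 400 uM NADPH (final) for 5 min at ~22 deg C, then incubated with compound 15 min before 400 uM selenite. A first-read NADPH fluorescence drop versus no-compound background flagged substrates.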
GLP1R ag = agonists of human GLP-1 receptor | HEK293 GLP-1R CRE-luciferase, luminescence, 4-6 h; cells express a hypersensitive GLP-1R form | 380,000 tested, 0.007% active | Potency, µM (titrated, usually from 45.6 µM), most hits filed as activators
rTrxR1 inhibitor = rat TrxR1 inhibition | Potency, µM (top dose mostly 114 µM), most hits filed as inhibitors | recombinant rTrxR1, NADPH fluorescence consumption, selenite substrate | 390,000 tested, 1% active | O89049; note: nearly all actives have a fitted effect of over 65% in size
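Rat TrxR1 (90 nM in the dispensed reagent) was pre-reduced with 400 uM NADPH for 5 min at room temperature, then incubated with compound for 15 min. After 400 uM selenite was added, NADPH fluorescence (Ex 340/Em 450 nm) was followed for 8 min.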
GLP1R inv ag = GLP-1 receptor (human) inverse agonism. P43220. HEK293 GLP-1R CRE-luciferase, luminescence, 24 h; GLP-1R form is constitutively active. Potency, µM (series often up to 38.3 µM), actives largely listed as inhibitors. 410,000 tested, 1.6% active; note: nearly all actives have a fitted effect of over 55% in size
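Cells are plated, allowed 12 hours at 37 deg C, then treated with compounds for 24 hr before luciferase detection reagent is added and luminescence is read after 12 min at room temperature. The HEK293 line carries constitutively active GLP-1R with a cAMP-responsive reporter.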
Hits are given with their value; n = inactive; u = inconclusive; x = no result shown; [ ] = dose if it differs, or a comment. A selection: hits, their analogues and other compounds. The true share with any hit is near 2.7%. Calls come from the whole dose curve; as a rule, active = well fitted curve in the direction sought with a large enough effect; inconclusive = small, poorly fitted or top-dose-only effect, or another doubt; inactive = no such curve, though single readings can be large; an effect the other way counts as inactive or inconclusive.

SMILES	HEK293 tox	IDH1 R132H inh	TrxR1 substrate	GLP1R ag	rTrxR1 inhibitor	GLP1R inv ag
O=C1ON=C(c2ccccc2)/C1=C/c1ccc(O)cc1	n	n	n	n	14µM	n
Cc1cccc(Sc2c(C=O)c3ccccc3n2C)c1	n	n	n	n	n	2.8µM
C=C[C@@]1(C)CC(=O)[C@]2(O)[C@@]3(C)[C@@H](O)CCC(C)(C)[C@@H]3[C@H](O)[C@H](OC(C)=O)[C@@]2(C)O1	n	n	n	1.3µM	n	n
Cc1c(N=C/C=C2\N(C)c3ccccc3C2(C)C)c(=O)n(-c2ccccc2)n1C	2.24µM	n	n	n	n	u
O=C(Oc1ccc2c(=O)c(Cl)coc2c1)c1cccnc1	n	n	n	n	13µM	n
COC(=O)c1[nH]c2cc(C)ccc2c1NC(=O)CN1CCN(c2ccccc2OC)CC1	n	n	n	n	n	3.2µM
O=[N+]([O-])c1ccc(S(=O)(=O)CC(CN2CCCCC2)N2CCCCC2)cc1 (configuration not stated)	n	n	n	n	2.51µM	n
S=C(NCC1CCCO1)N1CCN(c2ccccc2)CC1 (configuration not stated)	n[7.66 µM]	n	n	n	n	n[7.66 µM]
O=C(Nc1cccc(C(=O)OCc2cc(=O)n3ccsc3n2)c1)c1ccc(F)cc1	n	n	n	x	n	n
COc1ccccc1C(=O)NC(=O)CSc1nnc(N)s1	u	n	n	n	u	n
Cc1ccnc(NC(=O)/C=C/c2ccccc2Cl)c1	n	n	n	n	n	10µM
COc1ccc(OC)c(NC(=O)N2CCC3(CC2)Oc2ccccc2C(=O)N3Cc2ccccc2F)c1	n	x	n	x	n	u
Cc1nnc(Sc2cc(NCCO)c([N+](=O)[O-])c3nonc23)s1	u	n	n	n	0.32µM	u
COc1ccc(C(=O)c2cccc(C(=O)c3ccc(OC)c(C)c3)c2)cc1C	n	n	n	n	n	n
O=C(CCCCCNC(=O)N1CCn2c1nc1ccccc12)NCc1ccc(Cl)cc1	n	n	n	n	n	u
C[C@H]1CC2[C@@H]3CCC4=CC(=O)C=C[C@]4(C)[C@@]3(F)[C@@H](O)C[C@]2(C)[C@@]1(O)C(=O)CO (some centres not stated)	x	x	x	x	n	x
CCOC(=O)c1ccc(NC(=O)Cn2nc3c4ccccc4n(Cc4cccc(F)c4)cc-3c2=O)cc1	n	n	n	x	n	n
CC1(Cc2ccccc2OC(F)(F)F)C(=O)Nc2cc(-c3ccccc3Cl)ccc21 (configuration not stated)	u	x	x	n	x	5.6µM
CC1=C(C#N)C(=O)NC(=O)/C1=C/c1ccc(-c2ccc(S(N)(=O)=O)cc2)o1	n	n	n	n	8.9µM	n
CC1(C)CC(=O)C(CC(=O)Nc2ccc(S(N)(=O)=O)cc2)=C(O)C1	n	n	n	n	n	n
CN(C)c1ccc(/C=C/c2ccc3c4ccccc4ccc3[n+]2-c2ccccc2)cc1	7.94µM	29.3µM	n	n	n	u
CC(=O)Nc1nc(-c2ccc3c(c2)CCN3C(=O)C2CC2)c(C)s1	n	n	n	n	n	0.63µM
COc1cc2c(NC3CCN(C)CC3)nc(N3CCCN(C)CC3)nc2cc1OCC1CCNCC1	x	x	n	x	u	x
Cc1ccc(C)c(N2CCN(S(=O)(=O)c3cccc4cccnc34)CC2)c1	n	n	n	n	n	10µM
C=CCN1C(=O)C(Cc2ccc(OCC)cc2)S/C1=N\N=C\c1cccs1 (configuration not stated)	n	n	n	n	n	10µM
SMILES	HEK293 tox	IDH1 R132H inh	TrxR1 substrate	GLP1R ag	rTrxR1 inhibitor	GLP1R inv ag
Cc1ccc(/C=C/C(=O)N2CCN(Cc3ccccc3)CC2)o1	n	n	n	n	45µM	n
CCc1ccc(-n2nc(C)c3c(C(=O)Nc4cc(OC)cc(OC)c4)cc(C)nc32)cc1	n	n	n	x	n	5µM
Cc1ccccc1NC(=O)CN(c1ccc(Cl)cc1Cl)S(=O)(=O)c1ccccc1	n	n	n	x	n	u
Cc1ccc(OCCOC(=O)c2c(-c3ccccc3)noc2C)cc1	n	n	n	n	n	u
NS(=O)(=O)c1ccc(-c2ccc(/C=C3\NC(=S)NC3=O)o2)cc1	u	u	n	n	13µM	n
COCCNC(=O)C1=CC(c2ccc3c(c2)OCO3)=NS(=O)(=O)N1C	n	n	n	x	n	n
O=C(CCl)N=c1sccn1Cc1ccc(Cl)cc1Cl	u	n	n	n	32µM	10µM
COc1ccc(C(=O)N2c3cc4c(cc3C(C)=CC2(C)C)OCO4)cc1	n	n	n	n	n	7.9µM
COc1cc2nc(N3CCOCC3)nc(NC3CCN(Cc4ccccc4)CC3)c2cc1OC	x	x	n	x	n	x
O=C(N/C(=C\c1ccco1)C(=O)N1CCCC1CO)c1ccccc1 (configuration not stated)	n	n	n	n	40µM	n
Cc1cccc(-c2nc(SCC(=O)Nc3cccc(C(F)(F)F)c3)n3[nH]c(=O)cc3n2)c1	n	n	n	x	n	u
C/C(=C1/C=Nc2ccccc21)c1ccc(N(C)C)cc1	x	x	n[0.0914 µM]	x	n	x
Cc1ccc(C(=O)O/N=C(\N)c2ccccn2)cc1	u	n	n	n	n	2.5µM
Cc1ccc(-c2cc(C(=O)NCCCN3CCOCC3)no2)cc1	n	n	n	n	n	n
COc1ccccc1NC(=O)CSc1nnc(N)s1	n	n	n	n	13µM	n
COc1ccc(OCCCCn2c(C3CC(=O)N(c4cccc(Cl)c4)C3)nc3ccccc32)cc1 (configuration not stated)	n	n	n	x	n	10µM
CC(=O)c1cc(-c2ccc(F)cc2)n(CC(=O)NC2CCC(C)CC2)c1C (configuration not stated)	n	n	n	x	n	n
Nc1nc(N)c2c(ccc3c2ccn3Cc2cccc([N+](=O)[O-])c2)n1	u	x	x	n	x	0.5µM
CCCCC(=O)Nc1nnc(S(=O)(=O)N(C)Cc2ccccc2)s1	n	n	n	x	n[11.4 µM]	n
O=C(/C=C/c1ccco1)NC(=S)Nc1cc(-c2nc3ccccc3s2)ccc1Cl	n	n	n	n	50µM	n
CC(C)C(=O)NC(c1cccs1)c1cc([N+](=O)[O-])c2cccnc2c1O (configuration not stated)	n	u	n	n	u	n
c1ccc(COc2ccc(OCCCCN3CCCC3)cc2)cc1	n	n	n	n	n	11.2µM
Cc1cccc(/C=C/c2cccs2)n1	x	x	n	x	n	x
O=C(CN(c1ccccc1Cl)S(=O)(=O)c1ccccc1)NCc1ccccc1	n	n	n	n	n	n
